Measured values reported in PubChem BioAssay (EPA / NIEHS).
Values joined by “and” are separate entries in the source; they are usually repeats but may differ in a detail not shown here. Equal entries are not always repeated. Inconclusive results are not listed. Some structures have more than one record in an assay (separate samples or runs), and their calls can disagree. Active and inactive are the calls of the source. The calls were made as follows: active = hit-call score of the fitted dose curve at least 0.9, where 1 is the maximum; inconclusive = response in the unintended direction; inactive = score below 0.9.

How the values were obtained:
[1] = TOX21_p53_BLA_p2_viability: Viability Assessment in the Tox21 HCT-116 p53 Agonism Beta-lactamase Assay, Phase 2 (AID 2283591);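 also: compound exposure lasted 16 h at 37 °C; actives lower the ATP signal meaning cytotoxicity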
How it was run: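 HCT-116 p53-bla cells (4000/well) rested 5 h at 37C, then received compounds in DMSO (217-fold dilution) for 16 h at 37C, 5% CO2. After the CCF4 read, CellTiter-Glo was added; ATP luminescence was read after 30 min at room temperature.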

[2] = molecular target: Cellular tumor antigen p53 (Homo sapiens) (UniProt P04637); experiment: TOX21_p53_BLA_p3_ratio: Tox21 HCT-116 p53 Agonism Beta-lactamase Assay, Ratio, Phase 3 (AID 2283596)
Chain of Cellular tumor antigen p53 (Homo sapiens) (P04637 whole entry, looked up): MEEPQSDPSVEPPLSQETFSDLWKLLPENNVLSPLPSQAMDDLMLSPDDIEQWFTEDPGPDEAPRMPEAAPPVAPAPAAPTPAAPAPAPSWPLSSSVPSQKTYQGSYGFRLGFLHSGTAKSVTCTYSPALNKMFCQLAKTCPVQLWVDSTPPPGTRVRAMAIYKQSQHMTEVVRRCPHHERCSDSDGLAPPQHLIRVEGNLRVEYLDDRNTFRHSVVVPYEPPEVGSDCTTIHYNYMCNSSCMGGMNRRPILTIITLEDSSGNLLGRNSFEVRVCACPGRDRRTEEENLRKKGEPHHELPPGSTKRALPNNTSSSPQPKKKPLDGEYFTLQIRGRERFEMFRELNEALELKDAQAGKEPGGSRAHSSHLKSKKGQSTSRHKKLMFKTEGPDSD
How it was run: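 Cells were seeded at 4000/well, rested 5 h at 37C, then dosed with DMSO compound solutions (217-fold dilution) for 16 h. CCF4-AM substrate was loaded for 2 h at room temperature, and the 460/530 nm emission ratio was fitted for gain of signal versus DMSO.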

[3] = TOX21_p53_BLA_p4_viability: Viability Assessment in the Tox21 HCT-116 p53 Agonism Beta-lactamase Assay, Phase 4 (AID 2283597);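 also: hits lower the luminescence signal meaning cytotoxicity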
How it was run: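 In this multiplexed secondary endpoint, HCT116 cells (4000 per well, compound at 5 h, 16 h treatment) received CellTiter-Glo after the beta-lactamase read. Luminescence after 30 min RT reflects ATP, and falling signal marks cytotoxicity.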

[4] = TOX21_p53_BLA_p5_viability: Viability Assessment in the Tox21 HCT-116 p53 Agonism Beta-lactamase Assay, Phase 5 (AID 2283600)
How it was run: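 Here cell health was gauged by ATP levels in wells holding 4000 cells, each treated 16 h with DMSO-delivered compounds at 217-fold dilution; reduced luminescence marked toxicity.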

[5] = molecular target: Cellular tumor antigen p53 (Homo sapiens) (UniProt P04637); experiment: TOX21_p53_BLA_p2_ratio: Tox21 HCT-116 p53 Agonism Beta-lactamase Assay, Ratio, Phase 2 (AID 2283592)
How it was run: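 DMSO-normalized, positive-direction endpoint derived from the 460 nm/530 nm FRET ratio in HCT116 p53 beta-lactamase reporter cells exposed 16 h at 37C and loaded with CCF4-AM for 2 h.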

[6] = ATG_XTT_Cytotoxicity: Cytotoxicity Assessment in the Attagene TRANS-FACTORIAL HepG2 Assay (AID 2283584)
How it was run: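 24 h chemical exposure of reporter-transfected HepG2; XTT signal loss vs DMSO indicates cytotoxicity.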

[7] = molecular target: Cellular tumor antigen p53 (Homo sapiens) (UniProt P04637); experiment: TOX21_p53_BLA_p5_ratio: Tox21 HCT-116 p53 Agonism Beta-lactamase Assay, Ratio, Phase 5 (AID 2283599)
How it was run: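 HCT-116 cells carrying a p53-inducible beta-lactamase reporter were seeded at 4000 cells/well and dosed after 5 h with compound in DMSO (217-fold dilution). After 16 h at 37C, CCF4-AM substrate was added for 2 h, and the 460/530 nm emission ratio was scored as gain-of-signal versus DMSO.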

[8] = molecular target: Cellular tumor antigen p53 (Homo sapiens) (UniProt P04637); experiment: TOX21_p53_BLA_p4_ratio: Tox21 HCT-116 p53 Agonism Beta-lactamase Assay, Ratio, Phase 4 (AID 2283601)
How it was run: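 HCT116 cells carrying an inducible beta-lactamase reporter were plated at 4000 cells/well, rested 5 h, then exposed to compounds in DMSO (217-fold dilution) for 16 h at 37C. CCF4-AM substrate was loaded 2 h at room temperature; 460/530 nm emission ratio scored gain-of-signal versus DMSO.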

[9] = TOX21_p53_BLA_p3_viability: Viability Assessment in the Tox21 HCT-116 p53 Agonism Beta-lactamase Assay, Phase 3 (AID 2283593);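 also: cells exposed to compound for 16 h before reading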
How it was run: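 HCT-116 cells (4000/well) rested 5 h at 37C, then got DMSO compounds by pin tool (217-fold dilution) for 16 h at 37C, 5% CO2. After the bla read, CellTiter-Glo was added and luminescence read at 30 min, room temperature.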

Measured: AC50

CC(C)OC(=S)S
inactive: [1] | [2] | [3] | [4]

c1cc[c]([Hg][c]2ccccc2)cc1
active: [5] 15.2 µM | [3] 79.3 µM
inactive: [1] | [2]

CNC(=O)O/N=C/C(C)(C)S(C)=O (stereo not given)
inactive: [6] | [1] | [2] | [7] | [8]

Nc1ccc(N=Nc2ccc(-c3ccc(N=Nc4c(S(=O)(=O)O)cc5cc(S(=O)(=O)O)c(N=Nc6ccccc6)c(O)c5c4N)cc3)cc2)c(N)c1
inactive: [5] | [9] | [2] | [3] | [7] | [8]

NC(=O)CF
inactive: [1] | [5] | [2] | [3]

c1ccc(N=NNc2ccccc2)cc1
inactive: [1] | [9] | [2] | [3] | [7] | [4] | [8]

COc1ccccc1OC
inactive: [6] | [5] | [9] | [2] | [3] | [7] | [8]

ClCCBr
inactive: [1] | [9] | [2] | [3] | [7] | [4] | [8]

ClCc1cccnc1
inactive: [1] | [5] | [2] | [7] | [4]

N#CN=C(N)N
inactive: [1] | [5] | [2] | [3] | [4] | [8]

COP(=S)(OC)Oc1cc(Cl)c(Cl)cc1Cl
inactive: [1] | [9] | [2] | [3] | [7] | [4] | [8]

O=C(Cc1ccccc1)c1ccccc1
inactive: [1] | [2] | [7] | [8]

CC(C)c1ccc(CO)cc1
inactive: [1] | [5] | [9] | [2] | [3] | [7] | [4] | [8]

P.[In]
inactive: [1] | [9] | [2] | [3] | [7] | [4] | [8]

O=C(NCO)NCO
inactive: [6] | [2] | [3] | [4] | [8]

COP(=O)(OC)O/C(=C\Cl)c1cc(Cl)c(Cl)cc1Cl
inactive: [6] | [5] | [9] | [2] | [3] | [8]

CC(=O)C(Cl)C(=O)N(C)C (stereo not given)
inactive: [6] | [5] | [2] | [3] | [7] | [4] | [8]

NNC(=S)NN
inactive: [1] | [5] | [9] | [2] | [3] | [8]

OCC(O)CCl (stereo not given)
inactive: [9] | [2] | [3] | [4] | [8]

OCc1ccco1
inactive: [6] | [5] | [9] | [2] | [4] | [8]

O=[N+]([O-])c1ccc2c3c(cccc13)CC2
inactive: [6] | [5] | [9] | [2] | [7] | [8]

COP(=S)(OC)Oc1cc(Cl)c(Br)cc1Cl
active: [5] 70.1 µM | [2] 46.8 µM | [8] 79.6 µM
inactive: [1] | [9] | [3] | [7]

NN=C(N)N
inactive: [5] | [2] | [7] | [8]

CCOC(=O)CP(=O)(OCC)OCC
inactive: [6] | [9] | [2] | [8]

COc1cc(OC)nc(NC(=O)NS(=O)(=O)c2ncccc2C(=O)N(C)C)n1
inactive: [5] | [2] | [3] | [7] | [4] | [8]

CCOP(OCC)OCC
inactive: [9] | [2] | [3] | [7] | [8]

COc1ccc(C(O)(c2cncnc2)C2CC2)cc1 (stereo not given)
inactive: [2] | [4] | [8]

CCCCCCCCCCCCCCCC[n+]1ccccc1
active: [1] 48.8 µM and 69.6 µM | [9] 45.6 µM and 81 µM and 46.1 µM | [2] 36.1 µM and 53.2 µM | [3] 66.5 µM [middle of 4 runs] | [4] 62.7 µM and 84.3 µM and 80.2 µM | [8] 67.7 µM [middle of 4 runs]
inactive: [1] | [9] | [2] | [4]

Cl/C=C/Cl
inactive: [6] | [5] | [9] | [2] | [4] | [8]

O=C(OC1CCCCC1)c1ccccc1C(=O)OC1CCCCC1
inactive: [1] | [5] | [9] | [3] | [7] | [4]

COP(=S)(OC)Oc1ccc(Sc2ccc(OP(=S)(OC)OC)cc2)cc1
inactive: [1] | [5] | [9] | [2] | [3] | [7] | [4] | [8]

CCC[CH2][Sn]([Cl])([Cl])[Cl]
inactive: [1] | [5] | [2] | [4] | [8]

COP(=S)(OC)Oc1c(Cl)cc(C)cc1Cl
inactive: [1] | [5] | [2] | [3] | [7] | [8]

CCOP(=O)(CN(CCO)CCO)OCC
inactive: [6] | [5] | [9] | [3]

CCCCC(CC)CO[N+](=O)[O-] (stereo not given)
inactive: [6] | [1] | [2] | [8]
